Measured values published in the supplement of paper PMC8975748.
Where a name gives a salt, the structure may show the parent alone. ± gives the standard deviation of the averaged measurements.

How the values were obtained:
[1] = test system: Saccharomyces cerevisiae BY4741 SeMeCo community; experiment: mean cell size (pixel area) (pixels); higher = larger cells; settings: 10 µM; 24 h; SM minimal medium
In short: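 Yeast cells were fixed with paraformaldehyde, imaged by automated confocal microscopy and analysed in Harmony to obtain mean cell pixel area per well. They came from a four-plasmid fluorescent Saccharomyces cerevisiae BY4741 community, each plasmid complementing one auxotrophy and carrying a fluorescent marker. Before imaging, 70 µl of culture at OD600 = 0.3 was incubated for 24 h in SM medium in 384-well plates predosed acoustically with drug (final 10 µM). Values are means of 3 replicates. Same SeMeCo high-content imaging drug screen: Selleck FDA-approved drugs at 10 µM, 24 h in SM medium, 384-well plates, 3 replicates.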

[2] = test system: Saccharomyces cerevisiae BY4741 SeMeCo community; experiment: z-score of prototroph abundance vs DMSO median; higher = larger share of this subpopulation than in DMSO controls; settings: 10 µM; 24 h; SM minimal medium; subpopulation (auxotrophy): Prototroph
In short: (§1)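 Cells of a Saccharomyces cerevisiae BY4741 community, carrying four plasmids that each restored one auxotrophy and encoded a distinct fluorescent protein, were pre-grown overnight to OD600 1.0 and diluted to 0.3. A 70 µl volume was added to 384-well plates acoustically predosed with library drugs (10 µM final) and grown 24 h in minimal SM medium. After paraformaldehyde fixation, automated confocal microscopy was used, with single-auxotroph fluorescent strains for thresholds and autofluorescence correction. The abundance of each subpopulation was scored as a z-score against the vehicle-well median.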

[3] = test system: Saccharomyces cerevisiae BY4741 SeMeCo community; experiment: z-score of subpopulation abundance vs DMSO median, subpopulation auxotrophic for M; higher = larger share of this subpopulation than in DMSO controls; settings: 10 µM; 24 h; SM minimal medium; subpopulation (auxotrophy): M
In short: as §1

[4] = test system: Saccharomyces cerevisiae BY4741 SeMeCo community; experiment: z-score of subpopulation abundance vs DMSO median, subpopulation auxotrophic for U; higher = larger share of this subpopulation than in DMSO controls; settings: 10 µM; 24 h; SM minimal medium; subpopulation (auxotrophy): U
In short: as §1

[5] = test system: Saccharomyces cerevisiae BY4741 SeMeCo community; experiment: z-score of subpopulation abundance vs DMSO median, subpopulation auxotrophic for H; higher = larger share of this subpopulation than in DMSO controls; settings: 10 µM; 24 h; SM minimal medium; subpopulation (auxotrophy): H
In short: as §1

[6] = test system: Saccharomyces cerevisiae BY4741 SeMeCo community; experiment: z-score of subpopulation abundance vs DMSO median, subpopulation auxotrophic for LU; higher = larger share of this subpopulation than in DMSO controls; settings: 10 µM; 24 h; SM minimal medium; subpopulation (auxotrophy): LU
In short: as §1

[7] = test system: Saccharomyces cerevisiae BY4741 SeMeCo community; experiment: z-score of subpopulation abundance vs DMSO median, subpopulation auxotrophic for LM; higher = larger share of this subpopulation than in DMSO controls; settings: 10 µM; 24 h; SM minimal medium; subpopulation (auxotrophy): LM
In short: as §1

[8] = test system: Saccharomyces cerevisiae BY4741 SeMeCo community; experiment: z-score of subpopulation abundance vs DMSO median, subpopulation auxotrophic for HM; higher = larger share of this subpopulation than in DMSO controls; settings: 10 µM; 24 h; SM minimal medium; subpopulation (auxotrophy): HM
In short: as §1

[9] = test system: Saccharomyces cerevisiae BY4741 SeMeCo community; experiment: z-score of subpopulation abundance vs DMSO median, subpopulation auxotrophic for UM; higher = larger share of this subpopulation than in DMSO controls; settings: 10 µM; 24 h; SM minimal medium; subpopulation (auxotrophy): UM
In short: as §1

[10] = test system: Saccharomyces cerevisiae BY4741 SeMeCo community; experiment: z-score of subpopulation abundance vs DMSO median, subpopulation auxotrophic for HL; higher = larger share of this subpopulation than in DMSO controls; settings: 10 µM; 24 h; SM minimal medium; subpopulation (auxotrophy): HL
In short: as §1

[11] = test system: Saccharomyces cerevisiae BY4741 SeMeCo community; experiment: z-score of subpopulation abundance vs DMSO median, subpopulation auxotrophic for HLU; higher = larger share of this subpopulation than in DMSO controls; settings: 10 µM; 24 h; SM minimal medium; subpopulation (auxotrophy): HLU
In short: as §1

[12] = test system: Saccharomyces cerevisiae BY4741 SeMeCo community; experiment: z-score of subpopulation abundance vs DMSO median, subpopulation auxotrophic for HUM; higher = larger share of this subpopulation than in DMSO controls; settings: 10 µM; 24 h; SM minimal medium; subpopulation (auxotrophy): HUM
In short: as §1

[13] = test system: Saccharomyces cerevisiae BY4741 SeMeCo community; experiment: z-score of subpopulation abundance vs DMSO median, subpopulation auxotrophic for LUM; higher = larger share of this subpopulation than in DMSO controls; settings: 10 µM; 24 h; SM minimal medium; subpopulation (auxotrophy): LUM
In short: as §1

[14] = test system: Saccharomyces cerevisiae BY4741 SeMeCo community; experiment: z-score of subpopulation abundance vs DMSO median, subpopulation auxotrophic for HLUM; higher = larger share of this subpopulation than in DMSO controls; settings: 10 µM; 24 h; SM minimal medium; subpopulation (auxotrophy): HLUM
In short: as §1

[15] = test system: Saccharomyces cerevisiae BY4741 SeMeCo community; experiment: z-score of subpopulation abundance vs DMSO median, subpopulation auxotrophic for HU; higher = larger share of this subpopulation than in DMSO controls; settings: 10 µM; 24 h; SM minimal medium; subpopulation (auxotrophy): HU
In short: as §1

[16] = test system: Saccharomyces cerevisiae BY4741 SeMeCo community; experiment: z-score of subpopulation abundance vs DMSO median, subpopulation auxotrophic for HLM; higher = larger share of this subpopulation than in DMSO controls; settings: 10 µM; 24 h; SM minimal medium; subpopulation (auxotrophy): HLM
In short: as §1

Compound | mean cell size [1] | z-score of prototroph abundance [2] | z-score of subpopulation abundance [3] | z-score of subpopulation abundance [4] | z-score of subpopulation abundance [5] | z-score of subpopulation abundance [6] | z-score of subpopulation abundance [7] | z-score of subpopulation abundance [8] | z-score of subpopulation abundance [9] | z-score of subpopulation abundance [10] | z-score of subpopulation abundance [11] | z-score of subpopulation abundance [12] | z-score of subpopulation abundance [13] | z-score of subpopulation abundance [14] | z-score of subpopulation abundance [15] | z-score of subpopulation abundance [16]
COc1cccc(-c2c(C)n(Cc3c(F)cccc3C(F)(F)F)c(=O)n(C[C@H](NCCCC(=O)O)c3ccccc3)c2=O)c1F [Elagolix Sodium] | 12.5 ± 0.27 | 0.61 | -0.72 | 0.24 | 1.38 | -0.52 | -0.38 | -0.13 | -0.27 | 0.13 | -0.37 | 0.12 | -0.77 | -0.29 | – | –
Cc1ccc(Nc2c(F)cccc2Cl)c(CC(=O)O)c1 [Lumiracoxib] | 12.9 ± 0.21 | 1.08 | 0.63 | -0.66 | -0.79 | -1.15 | 0.14 | 0 | -0.4 | -0.22 | -0.53 | -1.5 | -0.56 | -0.5 | -1.07 | –
Nc1ccc(S(=O)(=O)Nc2nccs2)cc1 [Sulfathiazole] | 12.4 ± 0.21 | 0.17 | -0.25 | 0.9 | -1.09 | 0.15 | -0.24 | -0.53 | 1.04 | -0.09 | 0.27 | – | 0.11 | -0.19 | -0.39 | -0.42
NC12CC3CC(CC(C3)C1)C2 [Amantadine HCl] | 12.6 ± 0.17 | 0.23 | 0.52 | – | – | -0.18 | -0.26 | -0.31 | -0.27 | -0.19 | -0.31 | -0.08 | -0.72 | -0.01 | -0.11 | –
